Experimental findings from the supplement of paper PMC10941209 are described below.

A number with no mark means an inactive call.

The test system of the assay is Toxoplasma gondii RH 2F1 tachyzoites (intracellular in HFF). The assay is described as follows: parasite survival relative to DMSO control; higher = less antiparasitic activity, active = 20 or less. To be noted: 1 µM; 72 h. How it is done: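 Primary single-dose screen of the MMV Pandemic Response Box at 1 uM against T. gondii RH-2F1 (beta-galactosidase) tachyzoites in HFF cells, 72 h at 37 C. Parasite growth read by CPRG absorbance at 570 nm and normalised to DMSO-treated infected controls (% survival); pyrimethamine was the reference drug. The paper calls at least 80% inhibition a hit.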
Regarding `CC(C)(C)c1ccc(C(=O)NC(=O)N2CCCc3ccccc32)cc1`, the parasite survival was 49.9%.
For `COc1cc(NS(=O)(=O)c2ccc(C)cc2)c2ncccc2c1` the value was 2.97% (active); for `CN(C(=O)C1(c2ccc(Cl)cc2)CCC1)c1ccccc1`, 83.6%.
The same measure for `O=C1[C@H](CC[C@H](O)c2ccc(F)cc2)[C@@H](c2ccc(O)cc2)N1c1ccc(F)cc1`: 91.5%; for `O=C(O)c1ccc(-c2ccc(O[C@H]3O[C@H](CO)[C@@H](O)[C@H](O)[C@@H]3O)cc2)cc1`: 46.4%; for `Cc1ccccc1NC(=O)Nc1cccc([N+](=O)[O-])c1`: 24.2%.
For the molecule `O=C(Nc1ccc(-c2ccccc2)cc1)C1=C(O)C(Cc2ccccc2)OC1=O` (stereo not given), the parasite survival was 54.1%.
On to `CCc1nc(N)nc(N)c1C#CC(C)c1cc(OC)cc(-c2ccncc2)c1` (stereo not given), for which the parasite survival is 4.08% (active).
Regarding `CCNC(=O)Nc1cc2c(-c3ccnc(C)c3)ccc(CNC(=O)OC)c2cn1`, the parasite survival was 31.9%.
For `COc1cc(C(C)(C)CCCC(C)C)cc(OC)c1OC` the value was 36.9%; for `C[C@H](NC(=O)C(=O)Nc1ccccc1C(C)(C)C)C(=O)N[C@@H](CC(=O)O)C(=O)COc1c(F)c(F)cc(F)c1F`, 6% (active).
Regarding `CC(C)Cn1c(=O)n(C)c(=O)c2c(-c3cncn3C)n(Cc3cccc4ccccc34)nc21`, the parasite survival was 68.5%.
The same measure for `Cn1cc(NC(=O)c2cc(NC(=O)c3ccc(/C=C/c4cnc5ccccc5c4)cc3)cn2C)cc1C(=O)NCCN1CCOCC1`: 12.8% (active); for `Oc1c(C(Nc2ccccn2)c2ccccc2)ccc2cccnc12` (stereo not given): 23.6%.
The same measure for `NCc1ccc(S(N)(=O)=O)cc1`: 84.2%; for `O=P(O)(O)C(CCCc1cccc(Oc2ccccc2)c1)S(=O)(=O)O` (stereo not given): 65.2%; for `CCC[C@H](NC(=O)[C@@H]1[C@H]2CCC[C@H]2CN1C(=O)[C@@H](NC(=O)[C@@H](NC(=O)c1cnccn1)C1CCCCC1)C(C)(C)C)C(=O)C(=O)NC1CC1`: 46.8%.
Turning to `Fc1cccc(Cl)c1C1CC(c2ccc(Cl)cc2)Nc2nnnn21` (stereo not given), the parasite survival was 79.9%.
In the case of `Nc1nc(=O)[nH]cc1F`, the parasite survival was 51.9%.
For `C[C@@H]1O[C@@H]1P(=O)(O)O` the value was 46.3%; for `Cc1ccc(NC(=O)c2ccc(CN3CCN(C)CC3)cc2)cc1Nc1nccc(-c2cccnc2)n1`, 61%.
In the case of `Nc1nc2c(ncn2/C=C2/CC2(CO)CO)c(=O)[nH]1`, the parasite survival was 84.8%.
The same measure for `CCc1cc(Cc2cnc(N)nc2N)cc2c1N(C)CCC2C` (stereo not given): 45.2%; for `COc1ccc2nc(-c3ccccc3)cc(O)c2c1`: 6.87% (active).
For `O=C(NCc1ccc2c3c(cccc13)C(=O)N2)c1cccs1` the value was 75.5%; for `O=C(Nc1[nH]c(=O)ncc1F)c1ccccc1`, 84.3%; for `Clc1cccc(-c2nnc(-c3ccccc3)o2)c1`, 62.8%.
Regarding `C[C@H]1COc2c(N3CCN(C)CC3)c(F)cc3c(=O)c(C(=O)O)cn1c23`, the parasite survival is 51.4%.
`O=C1CCC(N2C(=O)c3ccccc3C2=O)C(=O)N1` (stereo not given): the parasite survival is 58.1%.
The same measure for `O=C(Cn1cnc2ccccc2c1=O)Nc1ccccc1`: 57.7%; for `CCC(C)n1ncn(-c2ccc(N3CCN(c4ccc(OCC5COC(Cn6cncn6)(c6ccc(Cl)cc6Cl)O5)cc4)CC3)cc2)c1=O` (stereo not given): 3.93% (active); for `CCOC(=O)N[C@@H]1CC[C@@H]2[C@@H](C1)C[C@H]1C(=O)O[C@H](C)[C@H]1[C@H]2/C=C/c1ccc(-c2cccc(F)c2)cn1`: 23%.
`CCCCc1ccc(-c2nc(C)c(C(=O)OC)s2)cc1`: the parasite survival is 64%.
For `N[C@H](CCC(=O)N[C@@H](Cc1c[nH]c2ccccc12)C(=O)O)C(=O)O` the value was 84.2%; for `OC1O[C@H](CSc2ccc(F)cc2)[C@@H](O)[C@H]1O` (stereo not given in full), 49.9%; for `CN(Cc1ccc(C(C)(C)C)cc1)Cc1cccc2ccccc12`, 37.9%.
For `O=C(Nc1ccc(F)cc1)c1nn(-c2ccccc2)c(=O)cc1Cl`, the parasite survival was 42.6%.
Consider `O=c1nc(N2CCN(CC3CCCCC3)CC2)sc2c([N+](=O)[O-])cc(C(F)(F)F)cc12`, for which the parasite survival was 43.6%.
The same measure for `CONC(=N)c1ccc(-c2ccc(-c3ccc(C(=N)NOC)cc3)o2)cc1`: 49.7%; for `CC(C)(C)NC(=O)N[C@H](C(=O)N1C[C@H]2[C@@H]([C@H]1C(=O)NC(CC1CCC1)C(=O)C(N)=O)C2(C)C)C(C)(C)C` (stereo not given in full): 48.5%.
